Assay in all cases: NCI-60 one-dose screen, 48 h (100 = growth as untreated, 0 = no growth, -100 = all killed)
Holding throughout (conditions): 10 µM unless noted

The subject of assay [1] is HCT-15 colon.
Assay [2] relates to HT29 colon.
The test system of assay [3] is SNB-75 CNS.
In assay [4] the test system is SNB-19 CNS.
Assay [5] has as its system U251 CNS.
Assay [6] concerns PC-3 prostate.
In assay [7] the test system is SK-MEL-5 melanoma.
Assay [8] relates to UACC-62 melanoma.
The test system of assay [9] is LOX IMVI melanoma.
Assay [10] concerns SK-MEL-28 melanoma.
Assay [11] deals with SK-MEL-2 melanoma.
In assay [12] the test system is EKVX NSCLC.
Assay [13] concerns SN12C renal.
For assay [14], the system named is UO-31 renal.
In assay [15] the test system is TK-10 renal.
In assay [16] the test system is ACHN renal.
Assay [17] concerns CAKI-1 renal.
Assay [18] has as its system A498 renal.
The subject of assay [19] is CCRF-CEM leukemia.
For assay [20], the system named is MOLT-4 leukemia.

Drawing on PubChem BioAssay (NCI), this text covers growth for eight compounds.

Compounds without any hit were thinned out: in the full panel of roughly 83,000, 20% have a hit.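 Assay: single dose, 48 h. Readout: percent growth (0 = no net growth; negative = cell death). Active: <10.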 Unmarked numbers belong to inactive results. Calls of active or inactive are those of the source.

Take `Oc1c(Cl)cc(Cl)c(Cl)c1CNCCNCc1c(O)c(Cl)cc(Cl)c1Cl`: the growth was 25.1% in [1]; 26.8% in [2]; 51.9% in assay [3]; 15.9% in [4]; 10.1% in assay [5]; 44.4% in [6]. Further, the growth in assay [7] is -1.48% (active); in assay [8], -13.3% (active); in [9], 6.53% (active); in assay [10], 21.4%; in assay [11] it was 18.3%; in [12], 22.4%. In addition, the growth in [13] was 36.2%; in assay [14], 0.579% (active); in [15], 39.5%; in assay [16], 8.86% (active); in assay [17], 9.72% (active); in [18] it was 51.3%. Moreover, the values for the growth in [19] and in assay [20] were 4.31% (active) and 10%, respectively.
For `COc1ccc(OC)c(CCn2cncc2-c2c[nH]c3ccccc23)c1`, the growth in assay [1] was 71.4%; in [2], 86.6%; in assay [3] it was 3.33% (active); in [4], 85.1%; in assay [5], 87.8%; in assay [6], 71.4%. The growth in [7] is 49.7%; in assay [8], 59.2%; in assay [9], 79.6%; in assay [10] it was 90.3%; in [11], 73.5%; in assay [12], 64.8%. In addition, the growth was 72% in assay [13]; 46.6% in assay [14]; 149% in assay [15]; 76.7% in assay [16]; 66.7% in assay [17]; 61.8% in assay [18]. The figures for the growth in assay [19] and in assay [20] were 68.1% and 75.3%, respectively.
On to `COc1cc(/C=C/C(=O)c2nc3cc(F)ccc3nc2C)cc(OC)c1OC`, for which the growth in assay [1] was 48.1%; in assay [2] it was 68.5%; in assay [3], 89.9%; in [4] it was 77.9%; in assay [5] it was 36.7%; in assay [6], 68.1%. Besides, the growth was 81% in [7]; 62.2% in [8]; 20.8% in assay [9]; 61.3% in assay [10]; 64.6% in assay [11]; 201% in [12]. Besides, the growth is 66.1% in assay [13]; 61.1% in [14]; 103% in [15]; 87.3% in assay [16]; 106% in [17]; 98% in assay [18]. The growth in assay [19] is -4.9% (active); in assay [20] it was -18.6% (active).
For `COc1ccc(/C=C/C(=O)Nc2cc(/C=C\c3cc(OC)c(OC)c(OC)c3)cc(OC)c2OC)cc1OC`, the growth was 25.9% in [1]; 14.6% in assay [2]; 34.7% in assay [3]; 46.2% in assay [4]; 41.3% in assay [5]; 20.7% in [6]. Also, the growth in assay [7] was -59.3% (active); in assay [8], 16.3%; in [9], 27.7%; in [10], 40.1%; in [11], 19.9%; in [12], 31.4%. Further, the growth in [13] is 33%; in assay [14] it was 19.4%; in [15], 73.9%; in [16], 39.1%; in [17], 12%; in assay [18] it was -1.95% (active). Further, the growth in assay [19] was 3.79% (active); in assay [20] it was -13.9% (active).
As for `NNC(=O)c1ccc(-n2nc(-c3ccccc3)c3ccccc32)cc1`, the growth was 57.6% in assay [1]; 103% in assay [2]; 53.6% in assay [3]; 66.1% in assay [4]; 22.6% in assay [5]; 69.4% in assay [6]. The growth is 84.5% in assay [7]; 80.7% in [8]; 68.2% in assay [9]; 83.9% in assay [10]; 79.3% in assay [11]; 63.4% in assay [12]. In addition, the growth in assay [13] is 75.1%; in assay [14], 68%; in assay [15], 110%; in assay [16] it was 85.6%; in assay [17], 76.5%; in [18] it was 75%. Also, the growth was 37.2% in assay [19] and 74.8% in [20].
Take `O=[N+]([O-])c1ccc(N=Nc2cc(S(=O)(=O)O)c3cccc(S(=O)(=O)O)c3c2O)cc1`: the growth in assay [1] is 118%; in [2], 111%; in [3] it was 104%; in assay [4], 112%; in assay [5], 104%; in [6], 98.5%. For the same compound, the growth was 104% in [7]; 108% in [8]; 106% in assay [9]; 117% in assay [10]; 106% in assay [11]; 82.7% in [12]. Further, the growth was 104% in assay [13]; 66.1% in assay [14]; 127% in assay [15]; 107% in [16]; 57.4% in assay [17]; 124% in assay [18]. For the same compound, the growth in [19] is 119%.
Regarding `COc1cc(C2=NN(C(C)=O)C(c3cc(OC)c(OC)c(OC)c3)C2)ccc1O` (centres undefined), the growth in assay [1] was 4.31% (active); in assay [2], 8.21% (active); in assay [3], 4.64% (active); in assay [4], 34.9%; in assay [5], 7.85% (active); in assay [6], 13.1%. Also, the growth in assay [7] is 6.65% (active); in assay [8], 15.3%; in [9] it was 34.7%; in [10] it was 68.2%; in assay [11] it was 37.9%; in assay [12], 34.8%. Further, the growth is 34.2% in [13]; 31.8% in assay [14]; 47.5% in assay [15]; 30.5% in assay [16]; 46.4% in assay [17]; -14.4% (active) in assay [18]. In addition, the growth was -16.5% (active) in assay [19] and 0.196% (active) in assay [20].
`COc1ccc(C(=O)C2C(C#N)C(C#N)C3C=Cc4ccccc4N32)cc1` (centres undefined): the growth in [1] was 16.9%; in assay [2], 8.8% (active); in assay [3], -21.3% (active); in assay [4], 32.7%; in assay [5], 34.6%; in assay [6], 29.2%. Besides, the growth in assay [7] is 15.2%; in assay [8], 57.6%; in assay [9], 43.5%; in assay [10], 57.6%; in assay [11], 44.5%; in [12] it was 56.7%. The growth was 32.7% in assay [13]; 42% in assay [14]; 91.9% in [15]; 44% in assay [16]; 27.4% in assay [17]; -9.53% (active) in assay [18]. For the same compound, the growth in assay [19] was 16.2%; in assay [20], 37.5%.
